Most compounds without a hit are left out; they make up all but 21% or so of the library.
NS1 function inh = qHTS Assay for Inhibitors of Influenza NS1 Protein Function; Potency, µM (doses to about 46.1 µM); actives 0.4% (n = 270,000); AID 2326, 2010; calls by dose curve; further: actives are rising curves; nearly all actives have a fitted effect of over 50% in size
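A cell-based growth assay was used: compounds that relieve NS1-induced slow growth of budding yeast raise OD600. Assay medium was yeast nitrogen base with ammonium sulphate and -URA supplement, pH 6.0, with 2% galactose.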
Pf growth 48h = Primary qHTS for delayed death inhibitors of the malarial parasite plastid, 48 hour incubation; Potency, µM (doses to about 28.7 µM), usual class: inhibitors; actives 5.9% (n = 310,000); P. falciparum luciferase growth in erythrocytes, 48 h
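Compounds are pin-transferred into medium, infected erythrocytes (2% hematocrit, 0.1% parasitemia final) are added, and plates sit one parasite generation at 37 C in 5% CO2. Detection reagent is then added and luminescence measured.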
Pf growth 96h = Primary qHTS for delayed death inhibitors of the malarial parasite plastid, 96 hour incubation | Potency, µM (series often up to 28.7 µM), most hits filed as inhibitors | P. falciparum luciferase reporter growth, 96 h | actives 6.9% (n = 320,000)
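Infected RBCs, 2% Hct / 0.05% parasitemia final; luciferase-reporter P. falciparum; cpd 96 h, 37 C, 5% CO2; luciferase detection reagent; luminescence.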
Shiga inhibitor = A qHTS for Small Molecule Inhibitors of Shiga Toxin; Vero cells, Shiga toxin protein synthesis inhibition reporter; inhibition, % at 38.7 µM; actives 9.2% (n = 290,000); in the data active means inhibition mostly above about 28%, no sharp cut-off; inactive means mostly below about 43%
CHX counter = Cycloheximide Counterscreen for Small Molecule Inhibitors of Shiga Toxin; max response, %; cell reporter, cycloheximide protein synthesis inhibition counterscreen; actives 12% (n = 300,000); in the data active means max response mostly above about 13%, no sharp cut-off; inactive means mostly below about 14%; further: read at 38.3 µM for the half of the compounds with a filed dose
Each line names hits and unclear results; the compound was inactive in the other large screens. Unless noted, the call rests on the fitted dose curve; in most records, active means well fitted inhibition curve with a large enough effect; inconclusive means small, poorly fitted or top-dose-only effect, or another doubt; inactive means no such curve, though single readings can be large or run the other way.

COc1ccc(-c2[nH]c(-c3cccc(OC)c3)nc2SCC(=O)NCc2ccco2)cc1	Pf growth 48h inconclusive, Pf growth 96h inconclusive
COc1cc(C)c(NC(=S)NCCCN2CCOCC2)cc1OC	Pf growth 48h inconclusive
Cc1cc(C)nc(-n2nc(C)c(C3(O)C(=O)Nc4ccccc43)c2N)n1 (stereo not given)	Pf growth 96h inconclusive
COc1cc(O)c(C(=O)/C=C/c2ccccc2)c(OC)c1	Pf growth 48h inconclusive, Pf growth 96h inconclusive, Shiga inhibitor 70, CHX counter 34
N#Cc1ccc2c(c1)C[C@]1(CCCCN3C(=O)c4ccccc4C3=O)OC3=C(C(=O)OC4(CCCCC4)C3)C2O1	Pf growth 48h inconclusive, Pf growth 96h inconclusive
Cc1ccc(C(=O)N2CCC(C)CC2)cc1C	Shiga inhibitor 35, CHX counter 17
O=C(CSc1nc2c(sc3ccccc32)c(=O)n1Cc1ccco1)NCC1CCCO1 (stereo not given)	Pf growth 48h 8.3µM, Pf growth 96h 9.3µM
CCCn1c(N)c(N(CCOC)C(=O)c2cc(C)cc(C)c2)c(=O)[nH]c1=O	none
CC(C)CNC(=O)c1nc(-c2ccccc2)n(-c2ccccc2)n1	none
CC(=O)Nc1ccc(NC(=O)COc2ccc(S(=O)(=O)N3CCCC3)cc2)cc1	Pf growth 48h inconclusive, Pf growth 96h inconclusive
Cc1ccc(C)c(NC(=O)CSc2ccc(-c3cccs3)nn2)c1	Pf growth 96h inconclusive
COc1cc(C(=O)NCCCN2CCCC2=O)cc(Br)c1OCc1ccccc1	Pf growth 48h 9.28µM, Pf growth 96h inconclusive (no result: NS1 function inh, Shiga inhibitor, CHX counter)
Cc1nc(SCC(=O)Nc2cccnc2Cl)nc(C)c1C	none (no result: NS1 function inh)
NC(=O)C1(N2CCCCC2)CCN(S(=O)(=O)c2cc(Cl)sc2Cl)CC1	none
Cc1[nH]n(-c2ccccc2)c(=O)c1-c1ccc(Cl)cc1	Pf growth 96h 2.1µM (no result: Pf growth 48h)
COc1ccc(/C=N\NC(=O)c2ccccc2)cc1COc1ccccc1	Pf growth 48h inconclusive, Pf growth 96h 12µM, Shiga inhibitor 45, CHX counter 25
COc1cccc(C(=O)NN2c3ccccc3CCc3ccccc32)c1	Pf growth 48h 9.28µM, Pf growth 96h 13.1µM
CCc1nc(N)c(C#N)c(-c2ccccc2OC)c1C	none
CCCCCOC(=O)C(C)Sc1n[nH]c(=O)[nH]c1=O (stereo not given)	none (no result: NS1 function inh)
Cc1ccccc1Cn1nnc(-c2ccc3c(c2)OCO3)n1	Shiga inhibitor 53.9, CHX counter 48.6
COc1ccc(Cl)cc1Nc1nc(-c2sc(NC(=O)c3ccccc3)nc2C)cs1	Pf growth 48h 1.9µM, Pf growth 96h 2.9µM
COc1ccc2ccc(OCC(=O)Nc3cc(C)on3)cc2c1	Pf growth 48h 11.7µM, Pf growth 96h inconclusive (no result: NS1 function inh, Shiga inhibitor, CHX counter)
COc1ccc2nc(C)c(C(=O)NN)cc2c1	NS1 function inh inconclusive
CN(Cc1ccccc1)C(=O)c1nc[nH]c1C(=O)N(C)Cc1ccccc1	Pf growth 96h inconclusive (no result: NS1 function inh, Shiga inhibitor, CHX counter)
Cc1ccc(S(=O)(=O)NCC(=O)OCC(=O)NCc2cccs2)cc1	none (no result: NS1 function inh, Shiga inhibitor, CHX counter)
COc1ccc(NC(=S)NC(=O)C2CCC2)cc1	Shiga inhibitor 42.7, CHX counter 40.0
O=c1sc2ccccc2n1COc1ccccc1	none
O=C(NC1CCN(Cc2ccccc2)CC1)c1cccc(Br)c1	none
Cc1cc(NC(=O)COc2ccc(C(C)(C)C)cc2)no1	Shiga inhibitor 49.8, CHX counter 31.7
COc1ccccc1CNC(=O)CCC(=O)N1C[C@H]2C[C@@H](C1)c1cccc(=O)n1C2	none
CS(=O)(=O)N(CC(=O)NCc1ccco1)c1ccc(OCc2ccccc2)cc1	none
CCOC(=O)/C(C#N)=c1/s/c(=C2\C=Cc3ccccc3N2CC)c(=O)n1CC	Pf growth 96h inconclusive
O=C(Nc1ccc(F)cc1)N(CCCN1CCOCC1)Cc1cc2cc3c(cc2[nH]c1=O)OCO3	Pf growth 48h 13.1µM
Nc1nnc(/C=C/c2cccc([N+](=O)[O-])c2)s1	CHX counter 42
COCCNC(=O)Cn1nc(-c2ccccc2OC)ccc1=O	none
Cc1cccc(Cn2c(SCc3ccc(C(=O)N4CCCCCC4)cc3)nc3ccncc32)c1	none (no result: NS1 function inh, Pf growth 48h, Pf growth 96h)
CC(C)(C)Nc1nc(Cl)nc(NC2CCCCC2)n1	Pf growth 96h 13µM
FC(F)C(F)(F)c1cc(-c2ccc(Cl)cc2)n[nH]1	Shiga inhibitor 46, CHX counter 31

Screening results from PubChem BioAssay.
